The nature of experiment [1]: qHTS assay for small molecule activators of the nuclear factor-kappa B (NF-kB) signaling pathway (AID 651749; active means well fitted activation curve with a large enough effect in the signal ratio; the % refers to the signal ratio; further: % of control where 0% means no effect). Particulars: NF-kB-bla ME-180 cells, beta-lactamase FRET ratio, 16 h; active compounds read high. Summed up: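 Beta-lactamase reporter expression, controlled by NF-kB response elements in ME-180 cells, was quantified fluorometrically via FRET disruption; cells at 2,000/well had been incubated with 23 nL test compound for 16 hr.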
(Quantitative high-throughput screening tests each substance at several concentrations.)

Experiment [2] is described as follows: qHTS assay for small molecule disruptors of the mitochondrial membrane potential - 5 hr assay (AID 651755; calls by dose curve; further: nearly all actives have a fitted effect of over 40% in size; further: potency means the concentration at half of the fitted maximal effect). Particulars: JC-1-type ratio dye; series mostly up to 92.2 µM. Summed up:
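Seed HepG2 overnight, add compound, incubate 5 hr at 37C and 5% CO2, stain 30 min with Mito-MPS, then measure monomer (490/535 nm) and aggregate (540/590 nm) fluorescence.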

Experiment [3] deals with Tumor necrosis factor (Homo sapiens) (UniProt P01375). Kind of experiment: qHTS assay to identify small molecules that stimulate Tumor Necrosis Factor-alpha (TNF-alpha) secretion (AID 651757; active means well fitted curve in the direction sought with a large enough effect in the signal ratio; the % refers to the signal ratio; further: 0% is about no effect). Particulars: Human cells, HTRF 665/615 ratio; series mostly up to 92.2 µM. The gist of the method:
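THP-1 cells, 3000/well; compound 17 hrs, 37 C; add cryptate/XL665 anti-TNF-alpha antibody pair; 3 hr RT; TR-FRET (HTRF) read of secreted TNF-alpha. Quantitative HTS format.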

Experiment [4] in a line: qHTS assay for environmental chemicals that activate the Aryl hydrocarbon Receptor (AhR) signaling pathway (AID 651777). Further: nearly all actives have a fitted effect of over 15% in size. Further: potency means the concentration at half of the fitted maximal effect. On activation: % of control where 0% means no effect. The conditions noted are these: 1A2-DRE human hepatoma cells, luciferase, 24 h; activation: active compounds read high. The gist of the method: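 Stable CYP1A2 promoter/DRE-luciferase human hepatoma line treated 24 hr; One-Glo luminescence, 30 min RT.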
The target of experiment [5] is Peroxisome proliferator-activated receptor alpha (Homo sapiens) (UniProt Q07869). Nature of the experiment: qHTS assay for small molecule agonists of the peroxisome proliferator-activated receptor alpha (PPARalpha) signaling pathway (AID 651778). Further: % of control where 0% means no effect. The conditions noted are these: PathHunter PPARalpha complementation, chemiluminescence, 6 h; active compounds read high. Summed up:
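Cells plated at 2,000/well and held overnight at 37 C, 5% CO2, then compound added by pin tool for 6 hr; after PathHunter detection reagent and 60 min at room temperature, chemiluminescence from enzyme complementation was read.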

Experiment [6] concerns the target Nuclear receptor ROR-gamma (Homo sapiens) (UniProt P51449). Nature of the experiment: qHTS assay for small molecule antagonists of the retinoid-related orphan receptor gamma (ROR-gamma) signaling pathway (AID 651802).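 Further: CHO cells with doxycycline-induced ROR-gamma expression; luciferase reporter luminescence driven by ROR response element; on the % scale 0 is the no-effect control and ±100 the full control effect; nearly all actives have a fitted effect of over 60% in size.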 Particulars: ROR-gamma antagonist cell reporter assay; series mostly up to 92.2 µM. Summed up:
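Luciferase read-out: ONE-Glo luminescence after 30 min at room temperature, following 16hr doxycycline induction at 37C, 5% CO2 of CHO cells with TET-inducible ROR and RORE-LUC reporter; decreased luminescence = reduced reporter activity.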

The nature of experiment [7]: qHTS assay to identify small molecules that stimulate interleukin-8 (IL-8) secretion (AID 651758; active means well fitted activation curve with a large enough effect in the signal ratio; the % refers to the signal ratio; further: potency means the concentration at half of the fitted maximal effect; on activation: 0% is about no effect). The conditions noted are these: HTRF ratio (665/615); series mostly up to 92.2 µM. Summed up: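 Quantitative HTS in THP-1 monocytic cells at 2000 cells per well, with 16 hrs compound incubation at 37 C. IL-8 in the medium was then quantified by HTRF immunoassay, read after 1-3 hrs at room temperature.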

Experiment [8] can be described thus: HTS Assay for Allosteric Antagonists of the Human D2 Dopamine Receptor: Hit Validation in HTRF (AID 624455). Further: on the % scale 0 is the no-effect control and ±100 the full control effect. Particulars: Cells stably expressing D1 dopamine receptor, inhibition mode; series mostly up to 46.1 µM. The gist of the method:
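HTRF read-out; cells stably expressing D1 receptor; hits scored for inhibition of D1-mediated response. Primary screen: calcium flux, force-coupled inducible Hek293 Trex D2 line, antagonism vs EC80 dopamine.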

We go through 23 compounds from PubChem BioAssay (NCATS).

“And” between values parts separate entries of the source, which are not always exact repeats. Equal values may be shown once. Unmarked numbers belong to inactive results. Inconclusive results are not listed. The source made the active and inactive calls. Unless noted, the call rests on the fitted dose curve; in most records, active means well fitted curve in the direction sought with a large enough effect; inconclusive means small, poorly fitted or top-dose-only effect, or another doubt; inactive means no such curve, though single readings can be large; an effect the other way counts as inactive or inconclusive.

Sequence of Peroxisome proliferator-activated receptor alpha (Homo sapiens) (Q07869 whole entry, looked up): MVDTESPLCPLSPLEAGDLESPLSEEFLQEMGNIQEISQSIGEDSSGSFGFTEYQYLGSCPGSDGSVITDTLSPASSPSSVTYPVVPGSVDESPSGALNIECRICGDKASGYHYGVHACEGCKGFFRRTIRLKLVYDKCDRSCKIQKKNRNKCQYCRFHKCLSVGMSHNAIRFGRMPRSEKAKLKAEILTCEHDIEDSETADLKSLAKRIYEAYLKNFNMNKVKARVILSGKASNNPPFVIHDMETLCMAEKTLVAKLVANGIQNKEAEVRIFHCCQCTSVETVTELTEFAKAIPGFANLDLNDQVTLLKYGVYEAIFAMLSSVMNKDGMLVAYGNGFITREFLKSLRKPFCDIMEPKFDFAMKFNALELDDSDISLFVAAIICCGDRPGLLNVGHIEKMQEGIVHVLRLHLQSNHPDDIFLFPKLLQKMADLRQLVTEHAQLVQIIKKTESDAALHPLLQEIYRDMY
Sequence of Nuclear receptor ROR-gamma (Homo sapiens) (P51449 whole entry, looked up): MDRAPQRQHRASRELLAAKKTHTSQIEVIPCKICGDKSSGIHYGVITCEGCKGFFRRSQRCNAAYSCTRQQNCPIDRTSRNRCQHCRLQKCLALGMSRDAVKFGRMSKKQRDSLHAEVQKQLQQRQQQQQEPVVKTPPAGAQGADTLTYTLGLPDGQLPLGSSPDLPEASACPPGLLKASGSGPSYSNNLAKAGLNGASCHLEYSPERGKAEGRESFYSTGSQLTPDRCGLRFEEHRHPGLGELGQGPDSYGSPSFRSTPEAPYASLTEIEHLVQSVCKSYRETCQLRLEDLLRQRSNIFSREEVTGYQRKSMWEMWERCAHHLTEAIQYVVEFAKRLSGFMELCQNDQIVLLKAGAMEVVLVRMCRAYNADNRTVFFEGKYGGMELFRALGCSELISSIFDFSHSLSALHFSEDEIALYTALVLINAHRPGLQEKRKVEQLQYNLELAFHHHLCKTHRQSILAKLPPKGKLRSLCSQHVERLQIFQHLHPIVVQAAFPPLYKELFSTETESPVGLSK
Sequence of Tumor necrosis factor (Homo sapiens) (P01375 whole entry, looked up): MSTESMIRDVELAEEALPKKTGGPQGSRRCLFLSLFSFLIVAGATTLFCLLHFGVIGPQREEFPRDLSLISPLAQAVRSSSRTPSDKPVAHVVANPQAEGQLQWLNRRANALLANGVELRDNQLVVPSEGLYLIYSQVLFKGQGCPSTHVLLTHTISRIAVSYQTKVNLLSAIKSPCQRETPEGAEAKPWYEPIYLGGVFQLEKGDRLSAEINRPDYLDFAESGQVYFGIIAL

Turning to `NCCN`, the activation in experiment [1] was -0.458%; in experiment [4], -1.15%. Also, the Potency result in experiment [2], in experiment [3] and in experiment [6] was “inactive” in each case. Also, the max response in experiment [5] is -6.55%.

With `NC(N)=O`, the activation in experiment [1] is 1.05%. Also, the Potency result in experiment [2], in experiment [3] and in experiment [6] was “inactive” in each case. In addition, in experiment [5], the max response was -1.08%.

Take `CCCCC`: the activation in experiment [1] is -0.668%. Further, the Potency entry in experiment [2], in experiment [3] and in experiment [6] was “inactive” each time. In addition, the max response in experiment [5] was -0.71%.

With `Oc1cccc(O)c1O`, the activation was 2.45% in experiment [1] and -0.8% in experiment [4]. Moreover, the Potency entry in experiment [2] and in experiment [6] was “inactive” throughout. Further, in experiment [7], the Potency is 75 µM (active). Moreover, the max response in experiment [5] was 0.0177%.

Consider `ClC(Cl)Cl`, for which the results for the activation in experiment [1] and in experiment [4] were -1.06% and -0.58%, respectively. The Potency result in experiment [2] and in experiment [3] was “inactive” throughout. Moreover, the max response in experiment [5] was 0.366%.

In the case of `O=P(O)(O)O`, the results for the activation in experiment [1] and in experiment [4] were -0.144% and -1.09%, respectively. The Potency entry in experiment [2], in experiment [3] and in experiment [6] was “inactive” in each case. Moreover, the max response in experiment [5] is -4.49%.

Take `CC1=CCC2CC1C2(C)C` (stereo unspecified): the activation is -0.174% in experiment [1] and 1.2% in experiment [4]. Moreover, the Potency result in experiment [2], in experiment [3], in experiment [7] and in experiment [6] was “inactive” in each case. Also, in experiment [5], the max response was -6.44%.

Take `O=c1n(CC2CO2)c(=O)n(CC2CO2)c(=O)n1CC1CO1` (stereo unspecified): the activation in experiment [1] is -0.976% and -0.874%; in experiment [4], 1.5% and 3.12%. Further, the Potency entry in experiment [2] and in experiment [6] was “inactive” throughout. Besides, in experiment [5], the max response was -0.847% and -0.241%.

On to `OCC(O)CO`, for which the activation in experiment [1] is 0.141% and 0.577%; in experiment [4], -0.636% and 0.226%. Besides, the Potency entry in experiment [2], in experiment [3] and in experiment [6] was “inactive” each time. The max response in experiment [5] is -3.36% and -0.557%.

On to `CC1=CC(=O)NS(=O)(=O)O1`, for which the activation in experiment [1] is -0.0661% and 0.935%; in experiment [4] it was -1.78% and 1.57%. In addition, the Potency entry in experiment [2], in experiment [3] and in experiment [6] was “inactive” throughout. Also, in experiment [5], the max response was -1.04% and -0.299%.

Regarding `c1ccc2ccccc2c1`, the activation in experiment [1] is 0.258% and -0.756%; in experiment [4], 0.0968% and 0.369%. Also, the Potency result in experiment [3] and in experiment [6] was “inactive” throughout. Moreover, the max response in experiment [5] is -3.91% and 0.0956%.

On to `CCOC(C)OCC`, for which the results for the activation in experiment [1] and in experiment [4] were 0.0884% and -0.455%, respectively. The Potency entry in experiment [3] and in experiment [6] was “inactive” throughout. The max response in experiment [5] is -1.13%.

As to `OCl`, the figures for the activation in experiment [1] and in experiment [4] were -0.921% and 0.267%, respectively. For the same compound, the Potency entry in experiment [2], in experiment [3] and in experiment [6] was “inactive” in each case. For the same compound, the max response in experiment [5] was -2.41%.

`Nc1nccs1`: the activation in experiment [1] is 0.221%; in experiment [4] it was 1.04%. Further, the Potency entry in experiment [3] and in experiment [6] was “inactive” each time. Besides, in experiment [5], the max response was -4.35%.

For the compound `[O-][N+](=Nc1ccccc1)c1ccccc1`, the activation in experiment [1] was 0.0708%. The Potency result in experiment [2] and in experiment [3] was “inactive” throughout. For the same compound, in experiment [5], the max response was 10.8%.

In the case of `COC(=O)c1ccccc1O`, the activation in experiment [1] was -1.33% and 1.01%; in experiment [4] it was 0.888% and 1.53%. In addition, the Potency entry in experiment [3] and in experiment [6] was “inactive” in each case. Moreover, the max response in experiment [5] is -2.75% and -2.44%.

For `C[C@H](CCC(=O)O)[C@H]1CC[C@H]2[C@@H]3CC[C@@H]4C[C@H](O)CC[C@]4(C)[C@H]3C[C@H](O)[C@]12C`, the activation in experiment [1] is 0.346%; in experiment [4], -0.635%. Besides, the Potency result in experiment [2] and in experiment [3] was “inactive” in each case. For the same compound, the max response in experiment [5] is -0.194%.

Consider `CO/N=C(/C(=O)N[C@@H]1C(=O)N2C(C(=O)O)=C(COC(N)=O)CS[C@H]12)c1ccco1`, for which the activation in experiment [1] is -0.141%; in experiment [4] it was -0.274%. Further, the Potency entry in experiment [2], in experiment [3] and in experiment [6] was “inactive” throughout. Also, in experiment [5], the max response was -0.921%.

As to `Cc1ncc[nH]1`, the activation in experiment [1] was 0.166%; in experiment [4], 0.165%. Also, the Potency entry in experiment [2], in experiment [3], in experiment [7] and in experiment [6] was “inactive” in each case. In addition, in experiment [5], the max response is -1.93%.

For the compound `OCc1ccccc1`, the activation was 0.143% in experiment [1] and 0.173% in experiment [4]. Besides, the Potency entry in experiment [2], in experiment [3], in experiment [7] and in experiment [6] was “inactive” in each case. Moreover, in experiment [5], the max response is 2.92%.

For the compound `CC(C)O`, the values for the activation in experiment [1] and in experiment [4] were -0.863% and 2.92%, respectively. Also, the Potency result in experiment [2], in experiment [3], in experiment [7] and in experiment [6] was “inactive” throughout. Further, the max response in experiment [5] was -0.168%.

As for `Oc1ccc(/C=C/c2cc(O)cc(O)c2)cc1`, the call in experiment [8] was inactive. Moreover, the activation in experiment [1] was 5.67%. Further, the Potency in experiment [2] is 5.31 µM (active); in experiment [4], 25.1 µM (active). Further, the max response in experiment [5] is -3.92% and -4.52%. The Potency entry in experiment [6] was “inactive”.

`CC[C@H]1OC(=O)[C@H](C)[C@@H](O[C@H]2C[C@@](C)(OC)[C@@H](O)[C@H](C)O2)[C@H](C)[C@@H](O[C@@H]2O[C@H](C)C[C@H](N(C)C)[C@H]2O)[C@](C)(O)C[C@@H](C)CN(C)[C@H](C)[C@@H](O)[C@]1(C)O`: the activation in experiment [1] is -0.197%; in experiment [4] it was 0.789%. For the same compound, the Potency entry in experiment [2], in experiment [3] and in experiment [6] was “inactive” in each case. The max response in experiment [5] is -5.78%.
